# Shown are actives, neighbours in structure and some others; about 3.9% of the full set was active somewhere.
# GALC G270D up – A Novel Cell-Based Assay to Identify Small Molecules for B -Galactocerebrosidase; 145M-Twi-hGALC-G270D cells (Twitcher mouse brain line with human GALC G270D), HMU-beta-Gal fluorescence, 48 h; AID 1159614, 2016; Potency, µM (highest dose often 57.5 µM), hits mostly activators; 45,000 tested, 0.1% active; P54803; note: potency is the fitted concentration of half-maximal effect; 0% is about no effect; nearly all actives have a fitted effect of over 65% in size
#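 Brain-derived Twitcher mouse 145M-Twi cells stably expressing human GALC-G270D or wild-type GALC, treated live, then residual GALC activity read by fluorescence of HMU-b-Gal substrate (0.1 mM final) in citrate-phosphate buffer pH 5.2 with sodium taurocholate. Signal increase indicates enhancement.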
# p53null 32C tox – qHTS Screen for Compounds that Selectively Target Cancer Cells with p53 Mutations: Cytotoxicity of p53 Null Cells at the Permissive Temperature; H1299-neo p53 null cells, ATP luminescence, 24 h, 32C; Potency, µM (top dose mostly 46.1 µM), for the others: at the highest dose activity change, negative = cytotoxicity, actives largely listed as cytotoxic; 55,000 tested, 0.62% active; AID 903, 2007;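 note: potency is the fitted concentration of half-maximal effect; 0% = DMSO only and -100% = full killing by 100 µM tamoxifen; nearly all actives have a fitted effect of over 55% in size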
#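 Overnight 37C seeding (600 cells/well) of H1299-neo preceded a 24 hr, 32C exposure to compounds up to 46 uM. ATP levels, read by luminescence after 20 min at RT, indicated surviving cells.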
# FH mod – Identification of activators of human fumarate hydratase by quantitative high-throughput screening. AID 1347055, 2019. Potency, µM (doses to about 79.9 µM), for the others: top-dose activity change, negative = inhibition, usual class: inhibitors. FH coupled MDH/diaphorase resazurin fluorescence, 15 min. Fumarate hydratase, mitochondrial (Homo sapiens), P07954. 54,000 tested, 0.22% active; note: potency is the fitted concentration of half-maximal effect; % is set by controls: 0 for no effect and ±100 for the full control effect; the screen sought activators but most active calls are inhibition curves; nearly all actives have a fitted effect of over 45% in size
# p53null 39C kill – qHTS Screen for Compounds that Selectively Target Cancer Cells with p53 Mutations: Cytotoxicity of p53 Null Cells at the Nonpermissive Temperature | H1299 p53-null (neo) cells, 39C, ATPlite viability, 24 h | Potency, µM (series often up to 46.1 µM), without a hit: at the top dose activity, negative = cell killing, hits mostly cytotoxic | 55,000 tested, 0.97% active;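 note: potency is the fitted concentration of half-maximal effect; 0% = DMSO only and -100% = full killing by 100 µM tamoxifen; nearly all actives have a fitted effect of over 50% in size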
#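 Following overnight plating at 37C (600 cells/well), H1299-neo or H1299-p53A138V cells are dosed up to 46 uM. Incubation lasts 24 hr at 39C before ATP detection.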
# GPR32 ag – qHTS for Agonists of Human Resolvin D1 Receptor DRV1; CHO-K1 GPR32 beta-arrestin PathHunter luminescence, 90 min; zero percent set by DMSO-only wells; Probable G-protein coupled receptor 32 (Homo sapiens), O75388; AID 1346428, 2018; 48,000 tested, 2.5% active; activation, % at 76.9 µM;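 active = activation of at least 60% and not above a set upper limit, about 1 call in 100 departs from these limits; inconclusive = activation of 40% to 60%, or above that upper limit; inactive = activation under 40%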; note: 0% is about no effect
# Target sequence (O75388 whole entry, looked up): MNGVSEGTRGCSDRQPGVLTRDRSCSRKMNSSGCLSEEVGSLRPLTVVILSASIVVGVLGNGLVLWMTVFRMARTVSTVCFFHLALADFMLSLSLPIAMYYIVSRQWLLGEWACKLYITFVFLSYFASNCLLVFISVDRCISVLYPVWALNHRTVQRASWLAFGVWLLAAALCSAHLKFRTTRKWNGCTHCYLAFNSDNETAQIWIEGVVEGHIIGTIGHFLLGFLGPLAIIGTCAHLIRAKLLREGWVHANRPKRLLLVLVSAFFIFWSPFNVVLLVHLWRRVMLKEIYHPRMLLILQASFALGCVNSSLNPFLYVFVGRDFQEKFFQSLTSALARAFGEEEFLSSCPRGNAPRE
#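 Cells are plated overnight, treated with compounds in DMSO for 90 minutes at 37 °C, and developed with PathHunter detection reagent for 1 hour before luminescence is read; signal reflects beta-arrestin binding to GPR32 in engineered CHO-K1 cells.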
# NTMT1 inhibitor – Primary qHTS for Inhibitors of N-terminal methyltransferase 1 (NTMT1): MTaseGlo Assay; NTMT1 MTase-Glo SAH luminescence, purified enzyme; Potency, µM (series often up to 114 µM), without a hit: at the highest dose activity change, negative = inhibition, hits mostly inhibitors; 59,000 tested, 2.5% active;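 note: potency is the fitted concentration of half-maximal effect; plate controls were DMSO vehicle for no effect and no enzyme for full effect; nearly all actives have a fitted effect of over 65% in size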
# Target sequence (Q9BV86 whole entry, looked up): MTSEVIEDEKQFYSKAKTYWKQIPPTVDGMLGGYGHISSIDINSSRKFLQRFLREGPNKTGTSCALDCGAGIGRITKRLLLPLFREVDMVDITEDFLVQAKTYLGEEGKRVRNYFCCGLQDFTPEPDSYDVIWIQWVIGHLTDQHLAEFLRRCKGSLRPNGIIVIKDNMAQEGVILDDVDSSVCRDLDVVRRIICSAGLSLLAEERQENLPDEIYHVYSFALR
# * = called active by the depositor; i = inactive; ? = inconclusive; / = not tested or not shown; ! = not confirmed by another sample; [ ] = remark or other dose. Unless noted, calls come from the whole dose curve; as a rule, active = well fitted curve in the direction sought with a large enough effect; inconclusive = small, poorly fitted or top-dose-only effect, or another doubt; inactive = no such curve, though single readings can be large; an effect the other way counts as inactive or inconclusive.
SMILES,GALC G270D up,p53null 32C tox,FH mod,p53null 39C kill,GPR32 ag,NTMT1 inhibitor
Oc1cc2c(c(Cl)c1O)CCNCC2c1ccccc1 (stereo not drawn),/,/,?,/,6.3,/
CCCCc1ccc(NS(=O)(=O)c2cc3c4c(c2)CC(=O)N4CCC3)cc1,i,40.4%,?,7.5%,104.6*,3.3%
Nc1ccc2oc(-c3ccc4nc[nH]c4c3)nc2c1,/,7.94µM*,/,12.6µM*,/,/
COc1ccc(CCNc2ncnc3onc(C)c23)c(OC)c1,i,-5.2%,-11.8%,-27.0%,75.3*,-3.1%
Cc1n[nH]c(C)c1CCc1nc2c3ccccc3nc(SCC(=O)Nc3ccc(F)cc3)n2n1,i,?,-1.6%,?,72.0*,10.3%
Cc1ccc2c(=O)cc(C(=O)Nc3ccc(S(=O)(=O)Nc4ncccn4)cc3)oc2c1C,i,-1.2%,-16.2%,-3.0%,66.6*,?
CCc1ccc(NC(=O)Cn2nnc(C(=O)Nc3cc(C)ccc3OC)c2N)cc1,i,-10.3%,7.2%,-20.4%,74.3*,3.5%
CC1CCN(c2ccc(-c3cccc(NS(=O)(=O)c4ccc(Cl)s4)c3)nn2)CC1,/,6.31µM*,/,10µM*,-20.4,/
CCCCCCCCCCCCOCCOCCOCCOCCOCCOCCOCCOCCOCCO,i,/,-15.4%[53.3 µM],/,99.0*,?
CCC(C(=O)NC1CCCCC1)n1c(SCc2cccc(C)c2)nc2ccncc21 (stereo not drawn),i,12.6µM*,-7.7%,7.94µM*,-10.0,-5.9%
CN(C)C(CCOc1cccc2ccccc12)c1ccccc1 (stereo not drawn),/,/,-3.5%,/,/,1.1%[57.5 µM]
CCOc1ccc(CCNC(=O)c2csc(Br)n2)cc1OCC,/,/,/,/,/,14.7%
COc1c2c(c(C)c3c1C(=O)OC3)O[C@@]1(C)C[C@@H](OC(C)=O)[C@]34O[C@](OC)(CC[C@]3(C)[C@H]1C2)OC4(C)C,/,/,-12.8%[53.3 µM],/,/,-8.4%[29.8 µM]
O=C(/C=C/c1cccnc1)NCCCCC1CCN(C(=O)c2ccccc2)CC1,/,/,/,/,/,15.3%
Nc1nc2c(c(=O)[nH]1)C[C@@H](CCc1ccc(C(=O)N[C@@H](CCC(=O)O)C(=O)O)cc1)CN2,/,/,-3.0%,/,/,-1.7%[57.5 µM]
Cc1ccc(C(=O)Nc2nnc(SCc3cc(=O)c4c(C)ccc(C)c4[nH]3)s2)cc1,i,-15.6%,-25.8%,-16.3%,70.6*,-16.9%
Cc1cc(=O)[nH]c2nnc(SCC(=O)Nc3cc(C(F)(F)F)ccc3Cl)n12,i,-14.8%,-16.0%,?,37.9,22.2%
COc1c(C)cnc(Cn2cc(C#CCC(C)(C)O)c3c(Cl)nc(N)nc32)c1C,/,/,-4.7%,/,/,-7.3%[57.5 µM]
COc1ccccc1Nc1nn2c(=O)c3ccc(C(=O)NCCc4ccccc4)cc3nc2s1,i,?,7.8%,6.31µM*,11.4,?
CCC(C)NC(=O)Cn1c(=O)cc(-c2ccccc2)c2c(C)nn(C)c21 (stereo not drawn),i,5.2%,-45.7%,-17.1%,10.3,-0.6%
CC(C)(CC(=O)N1CCCC1)NCC(=O)N1C[C@@H](F)C[C@H]1C#N,/,/,3.9%,/,/,2.2%[57.5 µM]
CC1CCN(S(=O)(=O)c2cc(C(=O)NCc3ccc(N(C)C)cc3)n(C)c2)CC1,i,-6.7%,-5.0%,-0.2%,11.7,89.1µM*
CC1(C)CCC2(C(=O)O)C(O)CC3(C)C(=CCC4C5(C)CCC(OC6OC(CO)C(O)C(O)C6OC6OC(CO)C(O)C(O)C6OC6OCC(O)(CO)C6O)C(C)(C)C5CCC43C)C2C1 (stereo not drawn),/,/,-4.7%[20.6 µM],/,/,5.4%[12.6 µM]
COCCCNC(=O)CSc1c2c(nc3ccc(Cl)cc13)CCCC2,i,24.2%,-13.1%,82.0%,-13.0,?
COc1c(C)c(OCC=C(C)C)cc2c1COC2=O,/,/,-3.7%,/,/,-7.0%[57.5 µM]
SMILES,GALC G270D up,p53null 32C tox,FH mod,p53null 39C kill,GPR32 ag,NTMT1 inhibitor
CCS(=O)(=O)N1CCc2cc(C(=O)NCCc3ccccc3)ccc21,i,-13.4%,-9.9%,1.5%,-7.8,89.1µM*
Cc1ccc(C(=O)Nc2onc3c2CCCC3)cc1,i,6.31µM*,-8.1%,5.01µM*,38.5,-23.5%
Cn1cncc1C(N)(c1ccc(Cl)cc1)c1ccc2c(c1)c(-c1cccc(Cl)c1)cc(=O)n2C (stereo not drawn),/,/,-2.7%,/,/,?
COc1ccc(CNC(=O)C2CCCN(c3nnc(C)c4c(C)n(-c5ccc(C)cc5)nc34)C2)cc1 (stereo not drawn),i,-0.7%,-28.1%,3.5%,-0.6,79.4µM*
O=c1oc2cc(O)ccc2cc1-c1nnc(Nc2ccccc2F)s1,i,?,-1.3%,?,6.2,50.1µM*
N#Cc1ccc(CNc2nc(-c3ccccc3C(F)(F)F)nc3ccccc23)cc1,/,/,/,/,/,13.6%
O=C(O/N=C1\c2ccccc2-c2nc3ccccc3nc21)c1ccco1,/,/,-17.6%,/,/,?
CCCCCCCCCC(=O)N[C@@H](Cc1c[nH]c2ccccc12)C(=O)N[C@H](CC(N)=O)C(=O)N[C@@H](CC(=O)O)C(=O)N[C@@H]1C(=O)NCC(=O)N[C@@H](CCCN)C(=O)N[C@@H](CC(=O)O)C(=O)N[C@H](C)C(=O)N[C@@H](CC(=O)O)C(=O)NCC(=O)N[C@H](CO)C(=O)N[C@@H]([C@@H](C)CC(=O)O)C(=O)N[C@@H](CC(=O)c2ccccc2N)C(=O)O[C@@H]1C,/,/,3.7%[20.6 µM],/,/,7.1%[57.5 µM]
Cc1c(NC(=O)c2ccc(OC(C)C)cc2)cccc1-c1nc2ncccc2o1,i,-7.1%,5.6%,?,88.9*,7.1%
c1ccc(Nc2nc(-c3ccncc3)nc3ccccc23)cc1,/,-2.7%,/,/,/,/
CCOC(=O)CSc1nc2ccc(NC(=O)c3ccc(F)cc3)cc2s1,i,-21.2%,3.1%,?,40.0,11.7%
CCOC(=O)C1CCN(c2cc3c(cc2NC(=O)c2ccc(Cl)cc2)n(C)c(=O)n3C)CC1,i,-2.7%,20µM*,10.4%,3.9,-12.1%
Cc1cccc(Nc2nc(-c3ccccc3)nc3ccccc23)c1,i,-11.8%,?,-6.2%,109.8*,-10.2%
CCc1ccc(C2CC(=O)Nc3cc4c(cc32)OCO4)cc1 (stereo not drawn),i,14.0%,-5.6%,3.1%,72.3*,89.1µM*

# Screening data as filed in PubChem BioAssay.
